Compound activity as filed in PubChem BioAssay.
Hits are enriched below; roughly 19% of the tested compounds scored in any of these assays.
ELG1 repair inh: qHTS screen for small molecules that inhibit ELG1-dependent DNA repair in human embryonic kidney (HEK293T) cells expressing luciferase-tagged ELG1 | HEK293T ELG1-luciferase reporter, luminescence, 16 h; DNA damage induced by 5-fluorouridine | 2.3% of 330,000 active | AID 504467, 2011 | Potency, µM (titrated, usually from 46.1 µM), for the others: top-dose activity change, negative = inhibition, usual class: inhibitors; further: potency means the concentration at half of the fitted maximal effect; nearly all actives have a fitted effect of over 55% in size
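5-Fluorouridine DNA damage + compound/DMSO, 2,000 cells/well, 16 h, 37 °C/5% CO2. ONE-Glo, 30 min RT, luminescence. Readout = decrease in reporter signal.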
TDP1 block: qHTS Assay for Inhibitors of Tyrosyl-DNA Phosphodiesterase (TDP1) | Tyrosyl-DNA phosphodiesterase 1 (Homo sapiens), Q9NUW8 | recombinant TDP1, AlphaScreen DNA substrate cleavage | Potency, µM (highest dose often 130 µM), inactives show at the highest dose activity change, negative = inhibition, hits mostly inhibitors | 0.28% of 350,000 active; further: potency means the concentration at half of the fitted maximal effect; nearly all actives have a fitted effect of over 40% in size
Target sequence (Q9NUW8 whole entry, looked up): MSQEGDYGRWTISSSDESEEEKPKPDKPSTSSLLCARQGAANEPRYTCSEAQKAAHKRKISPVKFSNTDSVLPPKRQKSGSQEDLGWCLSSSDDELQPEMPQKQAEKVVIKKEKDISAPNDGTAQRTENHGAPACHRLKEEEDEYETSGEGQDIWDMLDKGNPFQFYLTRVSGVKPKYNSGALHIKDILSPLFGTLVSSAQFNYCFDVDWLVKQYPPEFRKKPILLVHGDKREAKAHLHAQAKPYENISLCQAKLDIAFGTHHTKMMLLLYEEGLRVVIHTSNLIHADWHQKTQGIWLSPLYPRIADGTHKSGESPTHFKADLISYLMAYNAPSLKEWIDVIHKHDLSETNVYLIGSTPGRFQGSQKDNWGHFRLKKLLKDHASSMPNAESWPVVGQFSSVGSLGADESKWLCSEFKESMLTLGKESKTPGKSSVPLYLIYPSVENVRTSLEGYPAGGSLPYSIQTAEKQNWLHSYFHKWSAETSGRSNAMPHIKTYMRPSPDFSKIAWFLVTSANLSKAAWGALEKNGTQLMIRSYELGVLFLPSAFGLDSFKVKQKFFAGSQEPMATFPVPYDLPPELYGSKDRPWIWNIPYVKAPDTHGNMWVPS
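Recombinant E. coli-expressed Tdp1 (1 nM) preincubated with compound 15 min at RT, then 5'-biotin/3'-phosphotyrosine-FITC DNA substrate (15 nM) added for 5 min. AlphaScreen beads (10 ug/ml) added, 10 min RT; tyrosine-FITC cleavage read as signal loss.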
Giardia kill: Small Molecules that selectively kill Giardia lamblia: qHTS; 0.15% of 340,000 active; Giardia lamblia trophozoite viability; activity change, % at 7.66 µM, hits read low; in the data active means activity change below about -80%; inconclusive means between about -30% and that limit;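 further: parasites exposed to compound for two days anaerobically before the ATP read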
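Compounds were tested on trophozoites seeded at 100 cells/well and held 48 hrs at 37 deg C anaerobically. An ATP-based luminescent kit measured the remaining live cells.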
DT40 TDP1 no CPT: qHTS for Inhibitors of human tyrosyl-DNA phosphodiesterase 1 (TDP1): qHTS in cells in absence of CPT | DT40 Tdp1-/- hTDP1 cells, no CPT, ATP luminescence, 48 h | Potency, µM (top dose mostly 46.2 µM), for inactives: top-dose activity change, negative = growth inhibition, hits mostly inhibitors | 15% of 420,000 active | AID 686978, 2013; further: potency means the concentration at half of the fitted maximal effect; nearly all actives have a fitted effect of over 55% in size
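No-CPT arm: Tdp1-/-;hTDP1 DT40 cells (400/well) plus compounds, incubated ≥48 hr at 37 °C. Readout CellTiter-Glo luminescence.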
IL1B secr inh: qHTS for Inhibitors of Inflammasome Signaling: IL-1-beta AlphaLISA Primary Screen | 4.7% of 360,000 active | THP-1 LPS/ATP IL-1B secretion, AlphaLISA, 16 h; active compounds read low | activity change, % at 57.5 µM; in the data active means activity change below about -50%; inconclusive means mostly about -30% to -49%
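Secreted IL-1B measured by AlphaLISA bead assay after 16 h compound exposure of THP-1 cells; compounds (final up to 57.5 uM) added 1 h before LPS (250 ng/mL) and ATP (1.25 mM) stimulation; lower signal means less secretion.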
DT40 TDP1 CPT: qHTS for Inhibitors of human tyrosyl-DNA phosphodiesterase 1 (TDP1): qHTS in cells in presence of CPT. chicken DT40 Tdp1-/-;hTDP1 cells + 20 nM CPT, ATP luminescence, 48 h. Potency, µM (top dose mostly 46.2 µM), for the others: top-dose activity change, negative = growth inhibition, hits mostly inhibitors. 12% of 420,000 active; further: potency means the concentration at half of the fitted maximal effect; nearly all actives have a fitted effect of over 55% in size
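Chicken DT40 Tdp1-/- cells complemented with human TDP1, 400 cells/well, exposed to compounds plus 20 nM camptothecin for at least 48 h at 37 C; viability read as ATP content by CellTiter-Glo luminescence.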
The depositor's hits bear a star; [ ] = remark or other dose. Unless noted, the call rests on the fitted dose curve; in most records, active means well fitted curve in the direction sought with a large enough effect; inconclusive means small, poorly fitted or top-dose-only effect, or another doubt; inactive means no such curve, though single readings can be large; an effect the other way counts as inactive or inconclusive. On the % scale 0 is the no-effect control and ±100 the full control effect.

CCc1ccccc1NC(=O)C1COc2ccccc2C1 (configuration not stated) was read as TDP1 block 3%, DT40 TDP1 no CPT -20% and DT40 TDP1 CPT -19%.
For CC(Sc1nc(C2CC2)n(-c2ccccc2)n1)C(=O)c1c(N)n(C)c(=O)n(C)c1=O (configuration not stated) the results were ELG1 repair inh -10%, TDP1 block 3%, Giardia kill 1, DT40 TDP1 no CPT -9%, IL1B secr inh -3 and DT40 TDP1 CPT 3%.
For COCCNC(=O)Cn1cnc2c(cnn2-c2ccc(OC)cc2)c1=O the results were ELG1 repair inh 14%, Giardia kill 22, DT40 TDP1 no CPT -1%, IL1B secr inh 17 and DT40 TDP1 CPT 3%.
Screening CC(=O)n1nnc2ccccc21 returned TDP1 block 6% and Giardia kill 1.
For Cc1oc(-c2ccccc2Cl)nc1CS(=O)CC(=O)N1CCN(c2cccc(C(F)(F)F)c2)CC1 (configuration not stated) the results were TDP1 block 9%, DT40 TDP1 no CPT 13µM* and DT40 TDP1 CPT 9.2µM*.
For CCOc1ccccc1NC(=S)NCc1ccco1 the results were ELG1 repair inh 2%, TDP1 block 2%, Giardia kill -10, DT40 TDP1 no CPT -13%, IL1B secr inh -11 and DT40 TDP1 CPT -1%.
Screening Cc1oc(-c2ccc(Cl)cc2)nc1CS(=O)CC(=O)N1CCN(c2cccc(C(F)(F)F)c2)CC1 (configuration not stated) returned TDP1 block 3%, DT40 TDP1 no CPT 21µM* and DT40 TDP1 CPT 15µM*.
Screening CC(C)C(=O)Nc1ccc2c(c1)C(=O)N(CCC(=O)O)C2=O returned ELG1 repair inh -3%, TDP1 block 4%, Giardia kill 18, DT40 TDP1 no CPT 29µM*, IL1B secr inh 3 and DT40 TDP1 CPT -10%.
For Nc1nc2ccccc2n1S(=O)(=O)c1ccc([N+](=O)[O-])cc1 the results were DT40 TDP1 no CPT 21µM*, IL1B secr inh 10 and DT40 TDP1 CPT 29µM*.
`Cc1ccc(COc2ccc(CNCCCN3CCCCCC3=O)cc2)cc1` gave ELG1 repair inh 12%, Giardia kill -15, DT40 TDP1 no CPT 18µM*, IL1B secr inh -64* and DT40 TDP1 CPT inconclusive.
`COc1ccc(-c2c3c(nc4sc(C(=O)Nc5cc(C)on5)c(N)c24)CCC3)cc1` gave ELG1 repair inh inconclusive, TDP1 block 0%, Giardia kill -4, DT40 TDP1 no CPT inconclusive, IL1B secr inh -88* and DT40 TDP1 CPT -21%.
For O=C(O)c1ccc(N/N=C/c2cc3cc4c(cc3nc2Cl)OCCO4)cc1 the results were ELG1 repair inh inconclusive, Giardia kill -88*, DT40 TDP1 no CPT inconclusive, IL1B secr inh 53 and DT40 TDP1 CPT inconclusive.
For COc1cc(CNCCN2CCOCC2)ccc1OCc1ccc(Cl)cc1 the results were ELG1 repair inh inconclusive, TDP1 block 6%, Giardia kill 16, DT40 TDP1 no CPT inconclusive, IL1B secr inh inconclusive and DT40 TDP1 CPT 18µM*.
`COc1ccc(NC(=O)C(c2ccccc2)n2c(=O)c(-c3ccco3)nc3ccccc32)cc1` (configuration not stated) gave DT40 TDP1 no CPT 9.2µM*, IL1B secr inh -9 and DT40 TDP1 CPT 10µM*.
`CCc1ccc(OCCNC(=O)c2ccco2)cc1` gave ELG1 repair inh inconclusive, TDP1 block 4%[56.1 µM], Giardia kill 25, DT40 TDP1 no CPT -9%, IL1B secr inh -25 and DT40 TDP1 CPT -19%.
For CCCC(=O)n1nc(-c2cccnc2)nc1NCc1ccccc1 the results were ELG1 repair inh -1%, TDP1 block 6%, Giardia kill -19, DT40 TDP1 no CPT -18%, IL1B secr inh 9 and DT40 TDP1 CPT -12%.
For CCn1c(/C=C/Nc2ccccc2)[n+](CC)c2ccc(Cl)cc21 the results were ELG1 repair inh inconclusive, TDP1 block 3%, Giardia kill 22, DT40 TDP1 no CPT 21µM*, IL1B secr inh -3 and DT40 TDP1 CPT 23µM*.
`CCc1nc(N)nc(N)c1-c1ccc(Cl)c([N+](=O)[O-])c1` gave Giardia kill 30, DT40 TDP1 no CPT 0.052µM*, IL1B secr inh -1 and DT40 TDP1 CPT 0.18µM*.
For O=c1oc2ccccc2cc1-c1csc(NN=C2CCCCC2)n1 the results were ELG1 repair inh inconclusive, TDP1 block 7%, Giardia kill -4, DT40 TDP1 no CPT 18µM*, IL1B secr inh -12 and DT40 TDP1 CPT inconclusive.
`O=C1CC(Sc2nnc(-c3ccccc3O)o2)C(=O)N1c1ccccc1` (configuration not stated) gave ELG1 repair inh 0%, TDP1 block 4%, Giardia kill 0, DT40 TDP1 no CPT 4.6µM*, IL1B secr inh 9 and DT40 TDP1 CPT 4.6µM*.
Screening C[C@H](CO)N1C[C@H](C)[C@@H](CN(C)C)Oc2c(NC(=O)CCCCCC(=O)Nc3ccccc3N)cccc2C1=O returned ELG1 repair inh -8%, TDP1 block 1%, Giardia kill 11, DT40 TDP1 no CPT inconclusive, IL1B secr inh 16 and DT40 TDP1 CPT 18µM*.
Cc1ccc(Nc2nc3ccccc3n3cnnc23)cc1Cl was read as ELG1 repair inh 30%, Giardia kill 12, DT40 TDP1 no CPT inconclusive, IL1B secr inh 62 and DT40 TDP1 CPT inconclusive.
For COc1ccc(-n2nc3c(N4CCC(C(=O)N5CCCCCC5)CC4)nnc(C)c3c2C)cc1 the results were ELG1 repair inh 1%, TDP1 block 5%, Giardia kill -8, DT40 TDP1 no CPT inconclusive, IL1B secr inh -15 and DT40 TDP1 CPT inconclusive.
Screening Cc1ccc(CSc2nc3ccncc3n2Cc2nc(-c3ccc(Cl)cc3)oc2C)cc1 returned TDP1 block 3%, DT40 TDP1 no CPT inconclusive and DT40 TDP1 CPT inconclusive.
Screening CNC(=S)N(C)/N=C1/C(=O)N(Cc2c(Cl)cccc2Cl)c2ccccc21 returned ELG1 repair inh -19%, TDP1 block 8%, Giardia kill -9, DT40 TDP1 no CPT 18µM*, IL1B secr inh 0 and DT40 TDP1 CPT 15µM*.
